# Measurements reported in publication PMC4336329 (PLoS ONE, 2015).
# Out of some 310,000 compounds screened, about 14,000 (4.5%) showed an effect of 50% or more. Effects have a minus sign here. The full list was thinned out, with strong results kept by preference.
# Biological target: human ether-à-go-go-related gene (hERG) potassium channel (human, UniProt Q12809)
# Assay: primary screen, population patch clamp on CHO cells stably expressing hERG; higher = less effect of the substance
# 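Note: peak tail current of the secondary pulse compared with the same well before compound.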
# Sequence of human ether-à-go-go-related gene (hERG) potassium channel (Q12809 whole entry, looked up): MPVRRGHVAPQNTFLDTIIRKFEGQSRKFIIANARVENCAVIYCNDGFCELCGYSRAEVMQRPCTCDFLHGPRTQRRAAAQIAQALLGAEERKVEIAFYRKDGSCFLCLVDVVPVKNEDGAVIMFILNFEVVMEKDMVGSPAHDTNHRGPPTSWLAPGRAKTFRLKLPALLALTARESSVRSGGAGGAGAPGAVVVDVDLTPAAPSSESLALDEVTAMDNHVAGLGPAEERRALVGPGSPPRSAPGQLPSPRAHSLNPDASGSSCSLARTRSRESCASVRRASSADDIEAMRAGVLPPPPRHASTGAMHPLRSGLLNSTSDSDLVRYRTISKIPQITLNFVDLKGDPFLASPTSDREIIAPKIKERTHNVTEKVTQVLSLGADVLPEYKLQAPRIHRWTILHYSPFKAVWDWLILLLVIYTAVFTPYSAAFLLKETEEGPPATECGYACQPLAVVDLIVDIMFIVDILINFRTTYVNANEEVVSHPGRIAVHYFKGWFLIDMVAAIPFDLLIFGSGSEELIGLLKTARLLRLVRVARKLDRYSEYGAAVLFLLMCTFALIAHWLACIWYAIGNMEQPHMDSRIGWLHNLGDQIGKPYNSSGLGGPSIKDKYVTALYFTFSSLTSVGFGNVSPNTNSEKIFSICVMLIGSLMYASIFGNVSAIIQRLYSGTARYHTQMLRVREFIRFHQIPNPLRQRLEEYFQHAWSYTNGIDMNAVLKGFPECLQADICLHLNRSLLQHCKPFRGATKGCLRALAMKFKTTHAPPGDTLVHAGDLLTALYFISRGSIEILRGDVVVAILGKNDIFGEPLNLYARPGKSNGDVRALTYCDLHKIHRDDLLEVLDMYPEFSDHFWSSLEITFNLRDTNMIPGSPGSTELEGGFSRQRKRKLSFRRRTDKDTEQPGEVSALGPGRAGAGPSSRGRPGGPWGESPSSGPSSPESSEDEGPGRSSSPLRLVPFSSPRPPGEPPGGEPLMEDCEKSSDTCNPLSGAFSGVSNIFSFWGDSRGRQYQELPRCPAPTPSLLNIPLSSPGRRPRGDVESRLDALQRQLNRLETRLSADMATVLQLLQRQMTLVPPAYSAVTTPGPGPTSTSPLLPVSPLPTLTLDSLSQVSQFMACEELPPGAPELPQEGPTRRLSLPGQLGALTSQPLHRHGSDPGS
row,SMILES,"hERG current change (%, negative = inhibition) at 10uM [%]"
1,Cc1ccccc1OCCC(=O)OCC(=O)NCCNC(=O)COC(=O)CCOc1ccccc1C,4.47
2,COc1ccc(C(=O)C2CCCN(Cc3cccn3-c3cccnc3)C2)cc1OC (stereo not shown),-62.9
3,C=CCNc1cnn(-c2ccc(C)cc2)c(=O)c1Cl,-12.7
4,CN(Cc1ccccc1)S(=O)(=O)c1ccc(Cl)c(C(=O)NCc2cccnc2)c1,-32.8
5,CCCC1=NN(c2ccc([N+](=O)[O-])cc2)C(=O)/C1=C\N(C)C,-7.95
6,COc1ccc(N2CCN(CCNC(=O)Nc3cc(Cl)ccc3Cl)CC2)cc1,15.6
7,O=C(NCc1ccncc1)/C(=C/c1cccc([N+](=O)[O-])c1)NC(=O)c1ccccc1,-71
8,COc1cccc(CN(C)CC(=O)Nc2sc3c(c2C#N)CCC3)c1OC,10.3
9,Cc1sc2ncnc(SCC(=O)NC(=O)c3cccn3C)c2c1C,10.8
10,CN(C)CCCNc1ccc(-c2nn(C)c(=O)c3ccccc23)cc1[N+](=O)[O-],-16
11,O=S1(=O)N=C(N(CCO)/N=C/c2ccc(Cl)cc2)c2ccccc21,4.3
12,Cc1ccc(S(=O)(=O)N2CCN(CC(=O)N/N=C/c3ccc(Br)s3)CC2)cc1,-49
13,CCc1cc2c(Sc3nc4ccccc4s3)ncnc2s1,16.9
14,CCOc1ccc(-c2cnc3n2CCC3)cc1.Cl,-18.3
15,O=C(Nn1c(C2CC2)nc2ccccc2c1=O)c1ccco1,-8.14
16,CC(NC(=O)CN1CCN(S(=O)(=O)c2ccc(Br)cc2)CC1)c1ccccc1 (stereo not shown),-36.9
17,O=C(NCCc1ccccc1)/C(=C\c1ccc([N+](=O)[O-])cc1)NC(=O)c1ccco1,-80.7
18,Cl.O=C(CN1CCN(C2CCCCC2)CC1)Nc1ccccc1-c1ccccc1,-70.1
19,COc1ccc(N2CCN(C(CNC(=O)OCc3ccccc3)c3ccco3)CC2)cc1 (stereo not shown),-27.4
20,CSc1ccccc1OCc1cc(C(=O)N2CCCC(C)C2)no1 (stereo not shown),-0.622
21,Cc1cc2c(C)nc(N/N=C/c3ccccc3)nc2o1,-27.6
22,Cc1cccc(CN2CCC(CNC(=O)C3CCCN(S(=O)(=O)c4cnc[nH]4)C3)CC2)c1 (stereo not shown),-1.13
23,COCCCNC(=O)c1ccc(OC)c(OC2CCN(C(C)C)CC2)c1,10.3

row,SMILES,"hERG current change (%, negative = inhibition) at 10uM [%]"
1,CCC(C)[C@H](N)c1nnc(SCC(=O)c2ccc(Cl)cc2)o1 (stereo partly shown),-52.5
2,Cc1ccc2c(CN3CCC(C)CC3)cc(=O)oc2c1,-50
3,CCOc1cc(CN2CCc3c([nH]c4ccccc34)C2)ccc1OC,-19
4,O=C(NCCc1ccc(F)cc1)c1cccs1,10.4
5,O=C(C1=C(O)C(=O)N(CC2CCCO2)C1c1ccc(Cl)cc1Cl)c1ccco1 (stereo not shown),18.5
6,COc1ccc(OC)c(C2C(C(C)=O)=C(O)C(=O)N2CCN2CCOCC2)c1 (stereo not shown),-6.92
7,O=C(NCCc1c[nH]c2ccccc12)/C(=C\c1cccnc1)NC(=O)c1ccccc1F,-58.5
8,COCc1ccc([C@@H]2C[C@H]3CN(Cc4cccc(Cl)c4)C(=O)[C@]34CCCN24)o1,-31
9,COc1ccc(C2=NOC(C)(c3nnc(-c4ccccc4)o3)C2)cc1 (stereo not shown),-58.3
10,Fc1ccccc1CNCCc1ccc2c(c1)OCO2,-7.43
11,O=C(CNC(=O)c1ccc(Oc2ccccc2)cc1)OCc1ccc(Br)cc1,-0.714
12,CCCN1C(=O)C(O)(CC(=O)c2ccc3c(c2)OCCO3)c2ccccc21 (stereo not shown),7.24
13,C/C=C/c1ccc(OCCCCN2CC(C)CC(C)C2)c(OC)c1.O=C(O)C(=O)O (stereo not shown),-81.6
14,O=C(Nc1cccc(Cl)c1N1CCOCC1)c1cccs1,-23.5
15,COc1ccc(NC(=O)CN(C)CC(=O)Nc2ccc(N3CCOCC3)cc2)c([N+](=O)[O-])c1,-26.2
16,Cc1ccc(S(=O)(=O)N2CCCCC2)cc1C(=O)NCCc1ccccc1,11.2
17,CS(=O)(=O)N1CCC(C(=O)Nc2cccc(Cl)c2)CC1,2.18
18,O=[N+]([O-])c1ccccc1Oc1ccc(S(=O)(=O)N2CCOCC2)cc1,-63.8
19,Cc1ccc(OC(C)C(=O)N2CC(=O)Nc3ccccc32)c(C)c1 (stereo not shown),2.56
20,O=C(C1CCCCC1)N1CCc2[nH]c3ccc(F)cc3c2C1,-3.94
21,CCOc1ccccc1C(=O)N1CCC(n2nnc3cc(C)ccc32)CC1,-47.4
22,CSCCCNC(=O)c1ccccc1OC1CCN(S(C)(=O)=O)CC1,1.38
23,COc1ccc(OC)c(NC(=O)CN2CCC(C(=O)c3ccc(C)cc3)CC2)c1,-17.7
